According to PubChem BioAssay AID588342 (National Center for Advancing Translational Sciences (NCATS), 2011):
Among all 360,000 compounds or so, about 25,000 (6.9%) were called active. About 9% were inconclusive and are not listed. The list comes from a sample in which actives are over-represented; it also holds similar structures and randomly drawn compounds. Values without a mark were called inactive. The call rests on the fitted dose curve; in most records, active means well fitted inhibition curve with a large enough effect; inconclusive means small, poorly fitted or top-dose-only effect; inactive means flat fitted curve, though single readings scatter.

Target: Luciferin 4-monooxygenase (Photinus pyralis) (UniProt P08659)
Test: qHTS profiling assay for firefly luciferase inhibitor/activator using purifed enzyme and Km concentrations of substrates (counterscreen for miR-21 project); further: nearly all actives have a fitted effect of over 55% in size;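 on activity change, negative = inhibition: plate controls were vehicle for no effect and reference inhibitor for full effect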
Settings: purified FLuc, luminescence inhibition; series mostly up to 57.5 µM; activity change, negative = inhibition: at the top concentration
How it was run: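 Purified P. pyralis luciferase (10nM final) with 10uM D-luciferin and 10uM ATP (Km levels) in 50mM Tris acetate pH 7.5, 10mM Mg acetate, 0.01% Tween-20, 0.05% BSA; qHTS 6-point titration, ~60 µM downward; luminescence read.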
Potency means the concentration at half of the fitted maximal effect.

Chain of Luciferin 4-monooxygenase (Photinus pyralis) (P08659 whole entry, looked up): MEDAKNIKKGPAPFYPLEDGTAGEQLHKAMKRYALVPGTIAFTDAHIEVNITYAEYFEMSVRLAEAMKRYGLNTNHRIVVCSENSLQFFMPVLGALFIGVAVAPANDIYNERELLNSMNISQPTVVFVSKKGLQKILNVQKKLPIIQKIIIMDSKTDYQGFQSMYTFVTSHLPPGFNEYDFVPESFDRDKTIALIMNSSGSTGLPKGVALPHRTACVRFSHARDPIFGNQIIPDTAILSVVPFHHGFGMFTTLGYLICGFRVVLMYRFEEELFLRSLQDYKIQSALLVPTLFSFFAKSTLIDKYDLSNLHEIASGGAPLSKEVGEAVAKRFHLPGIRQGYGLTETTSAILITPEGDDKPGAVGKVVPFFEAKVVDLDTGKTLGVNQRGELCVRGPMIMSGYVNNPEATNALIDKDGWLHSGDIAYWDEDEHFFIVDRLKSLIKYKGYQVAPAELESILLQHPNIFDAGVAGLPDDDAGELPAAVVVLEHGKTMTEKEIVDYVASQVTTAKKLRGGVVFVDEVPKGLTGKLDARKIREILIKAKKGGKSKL

Row | SMILES | activity change, negative = inhibition | Potency
1 | CC(=O)Nc1ccc(NC(=O)COC(=O)c2ccccc2C(=O)c2ccccc2)cc1 | -0.276% | –
2 | CCC(C)NC(=O)c1c(N)n(/N=C/c2cccs2)c2nc3ccccc3nc12 (stereo not drawn) | – | 3.01 µM (active)
3 | O=C(Nc1ccc2c(c1)OCO2)c1cc(-c2cccc(Cl)c2)on1 | 3.04% | –
4 | O=C1/C(=C/c2coc3ccc(O)cc3c2=O)SC(=S)N1c1ccccc1 | -7.68% | –
5 | Cc1cc(NC(=O)CSc2nc(=O)cc(N)n2-c2ccc(F)cc2)no1 | -2.26% | –
6 | Cc1ccnc(NS(=O)(=O)c2ccc(NC(=O)c3oc4ccc(F)cc4c3C)cc2)n1 | – | 26.9 µM (active)
7 | CCNC(=O)c1cc2n(n1)CCCN(Cc1ccc(C)cc1)C2=O | -0.387% | –
8 | CCN(CC)CCN1C(=O)C(=O)/C(=C(/O)c2ccc(OC)c(OC)c2)C1c1ccccn1 (stereo not drawn) | 10.6% | –
9 | O=C(O)c1ccc2c(=O)n3c(nc2c1)/C(=C/c1ccc(Cl)c([N+](=O)[O-])c1)CC3 | 0.928% | –
10 | Cc1nn(-c2ccccc2)c(-n2cccc2)c1C(=O)O | -0.636% | –
11 | CCOC(=O)C1CCN(c2ncnc3c2c(-c2ccccc2)cn3-c2ccc(C)cc2)CC1 | -7.38% | –
12 | CCOCCCNC(=O)c1cn(CC)c2ccc(S(=O)(=O)N3CCc4ccccc4C3)cc2c1=O | 3.89% | –
13 | Cc1cccc(NS(=O)(=O)c2ccc([N+](=O)[O-])cc2)n1 | -0.788% | –
14 | CC1CCCN(c2nc3c(S(=O)(=O)c4ccc(C(C)C)cc4)nnn3c3ccsc23)C1 (stereo not drawn) | 5.49% | –
15 | CC1=NNC(=O)C1CCC(=O)N/N=C\c1cccc(Cl)c1 (stereo not drawn) | 5.5% | –
16 | O=C(Cc1ccc(Cl)cc1)NCC(c1cccs1)S(=O)(=O)c1ccc(Cl)cc1 (stereo not drawn) | -14.2% | –
17 | O=C(CSc1nccn1C1CCCC1)Nc1cc(C(F)(F)F)ccc1Cl | 0.704% | –
18 | COC(=O)Cn1cnc2scc(-c3ccc(C)c(C)c3)c2c1=O | 6.57% | –
19 | Cc1occc1-c1nnc(SCC(=O)NC2CCCCC2)o1 | 0.886% | –
20 | CCCCSc1nnc(-c2ccc(C)cc2)o1 | – | 2.69 µM (active)
21 | Cc1ccc(N(C)C(=O)C2CCN(S(=O)(=O)c3ccc4c(c3)CCCN4C(=O)C3CCC3)CC2)cc1 | -2.8% | –

Row | SMILES | activity change, negative = inhibition | Potency
22 | CCN(CC)S(=O)(=O)c1ccc2c(c1)nc(CN(C)C(=O)Nc1ccc(Cl)cc1)n2C | -19.2% | –
23 | Cc1c(-c2nsc(NC(=O)c3cccc(Cl)c3)n2)nnn1-c1ccccc1C(F)(F)F | – | 12 µM (active)
24 | Cc1ccc(NC(=O)c2cc(S(=O)(=O)NCCC3=CCCCC3)ccc2F)cc1C | -8.28% | –
25 | COc1cc(F)c(C2=CC(=O)CC(C)(C)C2)cc1F | -3.48% | –
26 | O=C(N/N=C\c1ccc(Br)cc1)c1ccc(Cn2cccn2)o1 | – | 12 µM (active)
27 | COc1ccc(NC(=O)CSc2nc3ccccc3c(=O)n2C)cc1 | -0.538% | –
28 | Cc1nn(-c2ccccc2)c(Cl)c1/C=N/NC(=O)c1nn(C)cc1[N+](=O)[O-] | – | 10.7 µM (active)
29 | CCCN1CN=C(NS(=O)(=O)c2ccc(NC(C)=O)cc2)NC1 | 0.883% | –
30 | CCOc1ccc(NC(=O)Nc2cc(C)ccc2OC)cc1 | – | 2.69 µM (active)
31 | COc1ccc(C(=O)CSc2nnnn2C)c(OC)c1 | -3.87% | –
32 | Cc1onc(-c2ccccc2)c1C(=O)N1CCN(S(=O)(=O)c2ccccc2C(F)(F)F)CC1 | 3.66% | –
33 | CCc1ccc(-n2nc(C)c3c(C)cc(=O)n(CC(=O)Nc4ccc(F)cc4C)c32)cc1 | 1.92% | –
34 | COC(=O)[C@H](CC(C)C)NC(=O)N1CCCCC1C (stereo partly drawn) | 4.28% | –
35 | CN1CCN(S(=O)(=O)c2cccc(C(=O)O)c2)CC1 | -0.781% | –
36 | COc1cccc(/C=N/NC(=O)CNC(=O)c2ccc(S(=O)(=O)N3CCOCC3)cc2)c1OC | – | inactive
37 | COc1cccc(NC(=O)c2nn(-c3ccc(OC)cc3OC)c(=O)c3ccccc23)c1 | -0.385% | –
38 | COc1cc(SC)ccc1C(=O)NCCOc1ccccc1Cl | – | 6.01 µM (active)
39 | CN(C)CCCN(C(=O)c1ccc(S(=O)(=O)N2CCCCCC2)cc1)c1nc2cc3c(cc2s1)OCCO3 | 4.03% | –
40 | Cc1nc(N2CCOCC2)c2c(C(=O)NCc3cccc(Cl)c3)c(C)oc2n1 | -2.72% | –
41 | CC(=O)c1ccc(-c2nnc(CCC(=O)N(C)Cc3cnc4ccccn34)o2)s1 | -0.52% | –
42 | COC(=O)C1C(=O)c2c([nH]c(C(=O)OCCSC)c2C)CC1C (stereo not drawn) | – | 7.57 µM (active)

Row | SMILES | activity change, negative = inhibition | Potency
43 | CC(C)CNC(=S)NC(=O)c1ccc(Cl)cc1 | – | 12 µM (active)
44 | CC(C)c1cc(C(=O)N/N=C/c2ccoc2)c(O)c(C(C)C)c1 | 5.96% | –
45 | COc1cc(C2c3c(oc4ccccc4c3=O)C(=O)N2c2nc(C)c(C)s2)ccc1O (stereo not drawn) | -4.51% | –
46 | CCOc1cc(/C=C/C(=O)OCC(=O)NCCN2C(=O)CSC2=O)ccc1OCC(C)C | 0.543% | –
47 | Cc1cccc(OCCC(=O)Nc2ccccc2C(N)=O)c1 | -0.608% | –
48 | COC(=O)c1ccc(C2C(C(=O)Nc3ccccc3)=C(C)Nc3nc4ccccc4n32)cc1 (stereo not drawn) | 1.14% | –
49 | CCCN(CCC)C(=O)C(Cc1ccccc1)NS(=O)(=O)c1ccc2c(c1)c(=O)n(C)c(=O)n2C (stereo not drawn) | -0.122% | –
50 | Cc1cc(C)c2oc(C(=O)Nc3ccc(S(=O)(=O)N(C)c4ccccc4)cc3)cc(=O)c2c1 | 5.08% | –
51 | Cc1ccccc1NC(=O)Cn1c(=O)n(CCc2ccccc2)c(=O)c2ccccc21 | 4.4% | –
52 | O=C(NCc1ccco1)c1nc(-c2ccccc2)n(-c2ccccc2)n1 | 3.28% | –
53 | Cc1ccc(C)c(N2CCN(C(c3ccccc3)c3nnc(-c4ccccc4)o3)CC2)c1 (stereo not drawn) | -0.488% | –
54 | COc1cc(NC(=O)Cn2nc(-c3ccc(C)c(C)c3)ccc2=O)cc(OC)c1 | -1.29% | –
55 | COc1ccc(N2CCN(C(=O)CSc3nnc4ncccn34)CC2)cc1 | 2.29% | –
56 | CCOC(=O)c1c(NC(C)=O)sc2c(O)c(Br)ccc12 | 2.45% | –
57 | CCOC(=O)CN1C(C(=O)c2ccccc2)=C(OC(=O)C(C)(C)C)c2ccccc2S1(=O)=O | 3.84% | –
58 | Cc1cccc(C)c1NC(=O)CNC(=O)c1ccc2c(c1)OCCO2 | -2.86% | –
59 | NC(=O)CSc1nnc(NC(=O)c2ccc3ccccc3c2)s1 | – | 2.39 µM (active)
60 | O=C(CNC(=O)c1cccnc1)N/N=C/c1cc(Br)c(O)c(Br)c1 | 2.48% | –
61 | c1c2c(cc3sc(N4CCCCC4)nc13)OCCO2 | – | 0.213 µM (active)
62 | CCC1(CC)NC(=O)N(Cc2nc3ccccc3s2)C1=O | 1.69% | –
63 | O=[N+]([O-])c1ccc(NCCCO)c(C(F)(F)F)c1 | 2.46% | –
